Sampled rows, rich in hits. Any-hit rate of the full collection: about 19%.
HT1080 IDH1KD tx – HT-1080 IDH1 knockdown cell toxicity (counter line). HT-1080 IDH1 knockdown viability, ATP luminescence, 48 h. Potency, µM (doses to about 46.1 µM), for inactives: top-dose activity, negative = toxicity, most hits filed as cytotoxic. AID 686971. hit rate 2% among 360,000;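 note: 0% = DMSO wells and -100% = cell-free medium wells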
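Assay cells: HT-1080 with IDH1 knockdown, 750 per well, RPMI/5% FBS. Exposure: 48 h at 37 °C following 2 h pre-incubation. Read: CellTiter-Glo luminescence; fitted concentration-response, curve class assigned.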
KB-V1 cytotox – kills drug-selected multidrug resistant KB-V1 cells; Potency, µM (highest dose often 46.1 µM), actives largely listed as cytotoxic; AID 1347076; KB-V1 MDR cells viability, CellTiter-Glo, 72 h; hit rate 3.4% among 400,000; note: nearly all actives have a fitted effect of over 60% in size
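KB-V1, DMEM (no phenol red) + 10% FBS; cpd pin-transferred, titration series; 72 h, 37 degrees C; CellTiter-Glo, luminescence. Data normalized, curve-fit.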
TDP1 cell CPT – DT40-hTDP1 cell growth loss with CPT. Potency, µM (highest dose often 46.2 µM), for the others: top-dose activity change, negative = growth inhibition, actives largely listed as inhibitors. chicken DT40 Tdp1-/-;hTDP1 cells + 20 nM CPT, ATP luminescence, 48 h. AID 686979. hit rate 12% among 420,000; note: nearly all actives have a fitted effect of over 55% in size
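Cell growth measured by CellTiter-Glo luminescence after a minimum 48 h, 37 C compound exposure with 20 nM CPT in Tdp1-knockout DT40 cells stably expressing hTDP1, seeded 400/well; qHTS titration format.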
TDP1 cell noCPT – qHTS for Inhibitors of human tyrosyl-DNA phosphodiesterase 1 (TDP1): qHTS in cells in absence of CPT. DT40 Tdp1-/- hTDP1 cells, no CPT, ATP luminescence, 48 h. hit rate 15% among 420,000. Potency, µM (titrated, usually from 46.2 µM), for the others: top-dose activity change, negative = growth inhibition, actives largely listed as inhibitors; note: nearly all actives have a fitted effect of over 55% in size
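Compound effects on proliferation are scored in DT40 Tdp1-/-;hTDP1 cells in the absence of CPT. ATP levels (CellTiter-Glo luminescence) are recorded after a ≥48 hr, 37 °C incubation.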
HT1080NT lethal – kills 2HG-producing HT-1080-NT fibrosarcoma cells. HT-1080-NT fibrosarcoma viability, CellTiter-Glo ATP luminescence, 48 h. Potency, µM (doses to about 46.1 µM), for the others: at the highest dose activity, negative = less viability, actives largely listed as cytotoxic. hit rate 1.6% among 360,000;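 note: NT is the 2HG producing partner of a matched IDH1 knockdown line; 0% = DMSO-treated cells and -100% = media-only wells without cells; nearly all actives have a fitted effect of over 55% in size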
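A 48-hour cytotoxicity screen used HT-1080-NT cells plated 2 hours before compound delivery. ATP-based CellTiter-Glo luminescence measured viability, normalized to DMSO and no-cell controls.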
KB-3-1 cytotox – KB-3-1 parental cell cytotoxicity | KB-3-1 viability, CellTiter-Glo ATP luminescence, 72 h | Potency, µM (series often up to 46.1 µM), usual class: cytotoxic | hit rate 1.4% among 400,000 | AID 1347075; note: nearly all actives have a fitted effect of over 60% in size
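Cytotoxicity in the drug-sensitive parental line KB-3-1 was scored as loss of CellTiter-Glo luminescence following 72 h incubation with compound. Values come from curve fitting of normalized concentration-response data.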
Numbers without * were called inactive; i = inactive; ? = inconclusive; nt = no result given; [ ] = another dose, or the depositor's remark. Calls come from the whole dose curve; as a rule, active = well fitted curve in the direction sought with a large enough effect; inconclusive = small, poorly fitted or top-dose-only effect, or another doubt; inactive = no such curve, though single readings can be large; an effect the other way counts as inactive or inconclusive. Unless noted, % is set by controls: 0 for no effect and ±100 for the full control effect; potency is the fitted concentration of half-maximal effect.

SMILES	HT1080 IDH1KD tx	KB-V1 cytotox	TDP1 cell CPT	TDP1 cell noCPT	HT1080NT lethal	KB-3-1 cytotox
CCc1ccc(-n2nc3ccc(NC(=O)c4cc(Cl)c(OC)c(Cl)c4)cc3n2)cc1	nt	i	?	?	nt	i
CCCc1cc(=O)[nH]c(SCC(=O)Nc2cccc(S(=O)(=O)N3CCOCC3)c2)n1	0%	nt	14%	-4%	0%	nt
CN(C)S(=O)(=O)c1cccc(NC(=O)c2cc(-c3cccs3)nn2-c2ccccc2)c1	2%	5.8µM*	?	15µM*	4%	i
CC(C)C[C@H]1CN([C@@H](CC(C)C)CN2CCCC2CN2C(=S)NC[C@@H]2Cc2ccccc2)C(=S)N1CC1CCCCC1 (stereo partly drawn)	16µM*	?	16µM*	?	-29%	i
Nn1c(Cc2cccc3ccccc23)nnc1SCc1ccccc1Cl	-3%	i	-21%	?	-6%	i
CCc1ccc(S(=O)(=O)N/N=C\c2cn(CC(N)=O)c3ccccc23)cc1	-23%	i	-14%	-16%	-7%	i
CCc1ccccc1NNC(=O)c1sccc1Cl	-14%	nt	?	?	6%	nt
CC(=O)N1CCCC1c1nc2ccccc2n1Cc1ccccc1Cl (stereo not drawn)	nt	i	?	18µM*	nt	i
CC1=C(C(=O)N(C)C)CC(CC(=O)NC2CCCCC2)C(=O)N1Cc1ccc(F)cc1 (stereo not drawn)	13%	?	-2%	-25%	-1%	i
Cc1cc(F)cc(-c2cc(C(=O)NCC3CCCCC3)[nH]n2)c1	?	i	-23%	?	-20%	i
Cc1cc(O)c(C(C)C)cc1N=Cc1ccccc1O	-2%	i	3.7µM*	4.6µM*	1%	i
CCOc1ccccc1CNC(=O)CCc1c(C)nn(-c2ccc(N3CCCC3)nn2)c1C	nt	nt	?	21µM*	nt	nt
CC(=C1SC(=S)NC1=O)c1ccccc1	13%	?	-10%	-2%	6%	i
Cc1ccc(-c2noc(CCC(=O)NCC3CCCO3)n2)cc1 (stereo not drawn)	-23%	21µM*	-10%	-9%	-14%	i
Cc1ccc(C)c(N(C)C(=O)c2coc(=O)c3ccccc23)c1	2%	i	?	23µM*	7%	i
O=C(Nc1cccc(F)c1)C1CCCN(S(=O)(=O)c2cccc3cccnc23)C1 (stereo not drawn)	0%	i	18µM*	23µM*	-2%	?
CCOc1ccc(C2=CC(c3cc(Br)ccc3F)n3ncnc3N2)cc1Cl (stereo not drawn)	nt	i	15µM*	18µM*	nt	i
O=C(Nc1ccc(F)cc1)c1ccc2c(=O)n3c(nc2c1)CCCCC3	3%	?	?	16µM*	1%	i
COc1ccc(-c2cc(C(F)(F)F)nc(N3CCOCC3)n2)cc1OC	2%	?	?	10µM*	1%	i
CCOc1ccccc1CNC(=O)c1cccc(NC(=O)c2nsc3ccccc23)c1	nt	i	5.8µM*	5.2µM*	nt	i
CCCc1ccc(C(C)NC(=S)NCc2ccc(F)cc2)cc1 (stereo not drawn)	?	i	?	?	?	?
CC(=O)Nc1cccc(-c2ccnc3c2CC(C(=O)NCC2CCOCC2)O3)c1 (stereo not drawn)	?	i	2.6µM*	2.3µM*	?	?
Cc1nnc2c(N(C)S(=O)(=O)c3ccccc3)nc3ccccc3n12	13%	i	-10%	0%	15%	?
Nn1c(Cc2cccc3ccccc23)nnc1SCc1ccccc1	3%	16µM*	?	?	6%	i
Cc1cccc(C(=O)N2CCCCC2CCN2CCCCC2)c1 (stereo not drawn)	nt	nt	3%	2%	nt	nt
SMILES	HT1080 IDH1KD tx	KB-V1 cytotox	TDP1 cell CPT	TDP1 cell noCPT	HT1080NT lethal	KB-3-1 cytotox
COc1ccc(Cn2c(=N)c(C(=O)NC3CCCCC3)cc3c(=O)n4ccccc4nc32)cc1	21%	i	18µM*	8.2µM*	12%	i
CCCc1c(C)nc(N2CCN(c3ccccc3OC)CC2)[nH]c1=O	18%	?	?	?	12%	?
CCN(CC)CCC(=O)N1c2ccccc2Sc2ccc(Cl)cc21	21µM*	?	15µM*	?	?	i
Cc1[nH]c2ccccc2c1/C=C/c1nc2ccccc2c(=O)n1-c1cccc([N+](=O)[O-])c1	?	?	?	18µM*	?	i
CCOC(=O)C1=C(C)Nc2ncnn2C1c1cccs1 (stereo not drawn)	-5%	i	-23%	-10%	0%	i
Cc1cc2nc(-c3cccc(NC(=O)COc4ccc(Cl)c(C)c4)c3)oc2cc1C	nt	?	-28%	-16%	nt	i
COc1cc(C)c(C(=O)CSc2nnc(CNC(=O)c3ccco3)n2C)cc1C	5%	i	-2%	-18%	10%	?
COC(=O)C1=C(C#N)NC(C)=C(C(=O)OC(C)C)C1c1cccc([N+](=O)[O-])c1 (stereo not drawn)	nt	nt	30µM*	19µM*	nt	nt
O=C(NCC1CCCO1)c1ccc([N+](=O)[O-])s1 (stereo not drawn)	-13%	?	13µM*	26µM*	-8%	i
Cc1ccc(C(O)c2ncc(-c3ccc(Cl)cc3)[nH]2)cc1F (stereo not drawn)	?	i	?	?	-26%	i
COC(=O)c1cccc(Nc2c(-c3ccc(O)cc3)nc3nc[nH]n23)c1	nt	i	?	?	nt	i
O=C(Nc1cccc(-c2csc(Nc3ccc(Cl)cc3)n2)c1)c1cc([N+](=O)[O-])cc(C(F)(F)F)c1	4%	i	18µM*	18µM*	1%	?
COC(=O)CN1C(=O)S/C(=C/c2ccc(N3CCCCC3)o2)C1=O	7%	i	?	?	1%	i
Cc1nc2ccc(S(=O)(=O)N(C)CC(=O)Nc3ccccc3F)cc2s1	-1%	i	-18%	-14%	-1%	i
COc1ccc(Nc2sc(C(=O)c3ccccc3)c(N)c2C(=O)Nc2cc(C)ccc2C)c(OC)c1	nt	i	?	?	nt	?
Cc1ccc(N(CC(=O)O)S(C)(=O)=O)cc1	9%	i	18%	-15%	9%	i
O=C1C2=C(Nc3ccccc3SC2c2ccc(Cl)c(Cl)c2)c2ccccc21 (stereo not drawn)	nt	?	15µM*	26µM*	nt	?
CC(C)CCN1C(=O)CCC1(C)C(=O)NC1CCCCCC1 (stereo not drawn)	-23%	18µM*	-24%	-6%	17%	i
O=C(CNc1ccccc1F)Nc1cccc(S(=O)(=O)N2CCCCC2)c1	-11%	i	-17%	-21%	-7%	i

Assay outcomes (PubChem BioAssay)
